What all share (details): mRNA level, 48 h; actives raise or lower the signal
Read-out in experiment [1]: Insulin Like Growth Factor 1 (IGF1), IGF1 (gene 3479)
The experiment can be described thus: LTEA_HepaRG_IGF1: Life Technologies and Expression Analysis (LTEA) Assay for Insulin Like Growth Factor 1 (IGF1) using HepaRG (AID 2283506). The method in brief: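 Endpoint: IGF1 mRNA change by qRT-PCR, housekeeping-normalized, fitted bidirectionally relative to 0.5% DMSO vehicle. Human HepaRG cells were treated 48 h in serum-free induction medium, eight half-log concentrations topping at 100 uM.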

Read-out in experiment [2]: Intercellular Adhesion Molecule 1 (ICAM1), ICAM1 (gene 3383)
The experiment can be described thus: LTEA_HepaRG_ICAM1: Life Technologies and Expression Analysis (LTEA) Assay for Intercellular Adhesion Molecule 1 (ICAM1) using HepaRG (AID 2283507). The gist of the method:
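ICAM1 transcript levels measured by qRT-PCR, normalized to three housekeeping genes (ACTB, GAPDH, POLR2A), after 48 h chemical exposure of HepaRG cells. Duplicate eight-point half-log series from 100 uM in 0.5% DMSO; gain or loss fitted against vehicle.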

Read-out in experiment [3]: Insulin-like growth factor-binding protein 1 (IGFBP1), IGFBP1 (gene 3484)
The experiment can be described thus: LTEA_HepaRG_IGFBP1: Life Technologies and Expression Analysis (LTEA) Assay for Insulin-like growth factor-binding protein 1 (IGFBP1) using HepaRG (AID 2283508). The gist of the method: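 Read-out is qRT-PCR transcript level normalized to three housekeeping genes, fitted in both directions against 0.5% DMSO. Differentiated HepaRG cells received eight half-log concentrations (top 100 uM) in duplicate for 48 h in serum-free induction medium.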

Read-out in experiment [4]: Interleukin 6 (IL6), IL6 (gene 3569)
The experiment can be described thus: LTEA_HepaRG_IL6: Life Technologies and Expression Analysis (LTEA) Assay for Interleukin 6 (IL6) using HepaRG (AID 2283509). The method in brief:
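Transcript levels, normalized to three housekeeping genes, were quantified by qRT-PCR after 48 h chemical treatment of HepaRG cells. Eight-point half-log series from 100 uM in 0.5% DMSO, duplicates. Fitted both directions against DMSO baseline.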

Read-out in experiment [5]: Interleukin 6 Receptor (IL6R), IL6R (gene 3570)
The experiment can be described thus: LTEA_HepaRG_IL6R: Life Technologies and Expression Analysis (LTEA) Assay for Interleukin 6 Receptor (IL6R) using HepaRG (AID 2283510).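 On AC50: differentiated human HepaRG liver cells in serum-free induction medium.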 The method in brief:
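In this HepaRG screen, test chemicals act on cells for 48 h at up to 100 uM (eight half-log points, duplicate wells). IL6R expression is quantified by qRT-PCR after normalization to ACTB, GAPDH and POLR2A, with DMSO as baseline.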

Read-out in experiment [6]: Potassium channel subfamily K member 1 (KCNK1), KCNK1 (gene 3775)
The experiment is described as follows: LTEA_HepaRG_KCNK1: Life Technologies and Expression Analysis (LTEA) Assay for Potassium channel subfamily K member 1 (KCNK1) using HepaRG (AID 2283511). The method in brief: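 KCNK1 transcript measured by TaqMan qRT-PCR against three housekeeping genes, after HepaRG cells were treated 48 h with eight half-log concentrations (top 100 uM, 0.5% DMSO). Curves fitted bidirectionally relative to vehicle.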

Read-out in experiment [7]: Keratin 19 (KRT19), KRT19 (gene 3880)
The experiment can be described thus: LTEA_HepaRG_KRT19: Life Technologies and Expression Analysis (LTEA) Assay for Keratin 19 (KRT19) using HepaRG (AID 2283512). The gist of the method:
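KRT19 transcript measured by TaqMan qRT-PCR, referenced to three housekeeping genes, after HepaRG cells received test chemicals for 48 h. Eight half-log concentrations, top 100 uM, 0.5% DMSO vehicle; increases and decreases both fitted.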

Read-out in experiment [8]: JUN Transcription Factor, JUN (gene 3725)
The experiment can be described thus: LTEA_HepaRG_JUN: Life Technologies and Expression Analysis (LTEA) Assay for JUN Transcription Factor using HepaRG (AID 2283513). The gist of the method: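 Gene-expression endpoint: JUN mRNA (qRT-PCR, normalized to three reference genes) in HepaRG cultures treated 48 h with chemicals, duplicate wells, 100 uM maximum with half-log dilutions; bidirectional fitting relative to 0.5% DMSO.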

Read-out in experiment [9]: Lipase C (LIPC), LIPC (gene 3990)
The experiment can be described thus: LTEA_HepaRG_LIPC: Life Technologies and Expression Analysis (LTEA) Assay for Lipase C (LIPC) using HepaRG (AID 2283514). The method in brief: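 LIPC expression was quantified by qRT-PCR against three housekeeping genes (ACTB, GAPDH, POLR2A). Differentiated human HepaRG cells received eight half-log doses (top 100 uM, 0.5% DMSO) in duplicate for 48 h; fitting bidirectional relative to DMSO.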

Read-out in experiment [10]: Lipoprotein lipase (LPL), LPL (gene 4023)
The experiment can be described thus: LTEA_HepaRG_LPL: Life Technologies and Expression Analysis (LTEA) Assay for Lipoprotein lipase (LPL) using HepaRG (AID 2283515). The gist of the method:
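LPL transcript levels quantified by TaqMan qRT-PCR against three housekeeping genes after 48 h chemical treatment of HepaRG cells. Eight-point half-log series from 100 uM in 0.5% DMSO, tested in duplicate; bidirectional fitting versus vehicle.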

Activity calls are given as the source filed them. How the source made its calls: active means hit-call score of the fitted dose curve at least 0.9, where 1 is the maximum; inactive means score below 0.9.

In general, AC50 refers to the concentration giving half of the maximal activity seen.

Consider `COCC(=O)N(c1c(C)cccc1C)C(C)C(=O)OC` (stereo not given), for which the compound was classed as inactive in [1], in experiment [2], in [3], in experiment [4], in [5] and in [6]. Also, the compound was classed as inactive in [7], in experiment [8], in experiment [9] and in experiment [10].

`O=c1n(Cl)c(=O)n(Cl)c(=O)n1Cl`: the result in experiment [1], in [2], in experiment [3], in experiment [4], in [5] and in [6] was inactive. For the same compound, the result in [7], in [8], in [9] and in experiment [10] was inactive.

Regarding `O=C(Nc1ccccc1-c1ccc(Cl)cc1)c1cccnc1Cl`, the AC50 in [1] was 52.5 µM (active). Further, the call in experiment [2], in experiment [3], in [4], in experiment [5], in experiment [6] and in experiment [7] was inactive. Besides, the outcome in [8], in experiment [9] and in [10] was inactive.

For the compound `Nc1cnn(-c2ccccc2)c(=O)c1Cl`, the outcome in experiment [1], in [2], in [3], in experiment [4], in experiment [5] and in experiment [6] was inactive. In addition, the compound was called inactive in experiment [7], in experiment [8], in experiment [9] and in experiment [10].

As to `CCOP(=O)(OCC)Oc1nc(Cl)c(Cl)cc1Cl`, the call in experiment [1], in experiment [2], in [3], in experiment [4], in [6] and in experiment [7] was inactive. In addition, in experiment [8], the compound was classed as inactive. The AC50 in experiment [5] is 60.2 µM (active); in [9], 78.7 µM (active); in [10], 61.5 µM (active).

Take `CCNC(=O)NC(=O)C(C#N)=NOC`: the compound was classed as inactive in experiment [1], in experiment [2], in experiment [3], in experiment [4], in experiment [5] and in experiment [6]. Further, the outcome in experiment [7], in experiment [8] and in [10] was inactive. Further, the AC50 in [9] was 50 µM (active).

For `OC(c1ccc(Cl)cc1)(c1ccc(Cl)cc1)C(Cl)(Cl)Cl`, the concentration at half-maximal activity (AC50) in [1] was 50 µM (active); in [2], 77.6 µM (active); in experiment [3] it was 73.6 µM (active); in [4] it was 76.6 µM (active); in experiment [6], 50 µM (active); in [7], 50 µM (active). Also, in [9], the AC50 was 77.7 µM (active). Moreover, the call in [5], in [8] and in [10] was inactive.

On to `COP(=S)(OC)Oc1ccc([N+](=O)[O-])c(C)c1`, for which the result in [1], in [2], in [3], in [4], in experiment [5] and in experiment [6] was inactive. The compound was classed as inactive in experiment [7], in experiment [8], in experiment [9] and in experiment [10].

In the case of `COc1ccc(-c2ccccc2)cc1NNC(=O)OC(C)C`, the result in experiment [1], in experiment [2], in experiment [3], in experiment [4], in experiment [5] and in [6] was inactive. Moreover, the outcome in [7], in experiment [8], in experiment [9] and in [10] was inactive.

For the compound `COc1cc(Cl)c(OC)cc1Cl`, the result in experiment [1], in experiment [2], in [3], in experiment [4], in experiment [5] and in experiment [6] was inactive. In addition, the result in experiment [7], in experiment [8], in experiment [9] and in [10] was inactive.

Consider `Cc1c(COC(=O)[C@@H]2[C@H](/C=C(\Cl)C(F)(F)F)C2(C)C)cccc1-c1ccccc1`, for which the AC50 in [1] is 34.7 µM (active). Also, the call in [2], in experiment [3], in experiment [4], in experiment [5], in [6] and in experiment [7] was inactive. In addition, the compound was classed as inactive in experiment [8], in experiment [9] and in [10].

`COC(=O)NC(=S)Nc1ccccc1NC(=S)NC(=O)OC`: the AC50 in [1] is 29.9 µM (active). Also, the result in [2], in experiment [3], in experiment [4], in experiment [5], in [6] and in experiment [7] was inactive. Also, the result in [8], in [9] and in [10] was inactive.

`O=C(O)c1c(Cl)ccc2cc(Cl)cnc12`: the compound was called inactive in experiment [1], in [2], in [3], in [4], in experiment [5] and in [6]. Moreover, the compound was classed as inactive in experiment [7], in [8], in [9] and in experiment [10].

Turning to `Clc1nc(Cl)nc(Nc2ccccc2Cl)n1`, the compound was classed as inactive in [1], in [2], in experiment [3], in experiment [4], in experiment [5] and in [6]. The call in experiment [7], in [8], in [9] and in experiment [10] was inactive.

For `COC(=O)NS(=O)(=O)c1ccc(N)cc1`, the compound was classed as inactive in experiment [1], in experiment [2], in experiment [3], in [4], in [5] and in experiment [6]. Further, the compound was classed as inactive in experiment [7], in experiment [8], in experiment [9] and in experiment [10].

Turning to `CC(C)NC(=O)N1CC(=O)N(c2cc(Cl)cc(Cl)c2)C1=O`, the AC50 was 3.79 µM (active) in experiment [1]; 2.86 µM (active) in experiment [5]; 20.3 µM (active) in experiment [7]; 10.2 µM (active) in experiment [9]; 14.6 µM (active) in [10]. Further, the result in [2], in [3], in experiment [4], in experiment [6] and in experiment [8] was inactive.

As to `CCCCC(C#N)(Cn1cncn1)c1ccc(Cl)cc1` (stereo not given), in experiment [1], the AC50 is 68.7 µM (active). In addition, the outcome in experiment [2], in experiment [3], in experiment [4], in [5], in [6] and in experiment [7] was inactive. Further, the outcome in experiment [8], in [9] and in experiment [10] was inactive.

For `CC1(C)C(C(=O)OC(C#N)c2cccc(Oc3ccccc3)c2)C1(C)C` (stereo not given), the outcome in experiment [1], in [2], in [3], in experiment [4], in experiment [5] and in [6] was inactive. For the same compound, the compound was classed as inactive in experiment [7], in [8], in experiment [9] and in [10].
